Potency and affinity values are given separately. Calls of active or inactive are those of the source.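 The calls were made as follows: active = polarization signal falls with dose and the fitted half-maximal concentration is at or below ten times the sample's top valid dose; inconclusive = flat curve at 30 to 70% inhibition, or poor fit; inactive = signal rises, flat within 30%, or potency beyond limit.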
These compounds were tested against Golgi-associated PDZ and coiled-coil motif-containing protein (Homo sapiens) (UniProt Q9HD26) (assay: CAL PDZ peptide-binding inhibitors, dose response, biochemical, fluorescence polarization, Cerulean-tagged CAL PDZ, cherry-picks (AID 504773;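 also: 0% = DMSO neutral wells and -100% = excess unlabeled competitor peptide wells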)). Conditions: 1 h; series mostly up to 50 µM; activity change, negative = inhibition: at the top concentration.

Activity change, negative = inhibition, inactive:
Cc1ccc2nc3c(nc2c1)-c1ccccc1C3=O 23.8%
Cc1cccc(N(Cc2cc(=O)[nH]c3ccccc23)C(=O)C(C)C)c1 31.4%
CNC(=O)c1nnn(Cc2ccccc2)c1NC(C)=O 3.9%
CC(CCCC(C)(C)O)NC(=O)c1ccc(OC2CCN(C(=O)C3CC3)CC2)cc1 (stereo not drawn) 7.11%
CCC(=O)c1ccc(N2CCC(C)CC2)c(F)c1 14.7%
O=C(NC(Cc1c[nH]c2ccccc12)C(=O)O)/C(=C/c1ccc(F)cc1)NC(=O)c1ccccc1 (stereo not drawn) 8.53%
Cc1ccc(-c2nc3ccccc3c(=O)o2)cc1 34.2%
O=C(OCC(=O)N1CCc2ccccc2C1)c1cccnc1Cl -20.7%
CC1CCC(NS(=O)(=O)c2ccc3c(c2)n(C)c(=O)c(=O)n3C)CC1 (stereo not drawn) 13.3%
O=C(CN(Cc1ccccc1)S(=O)(=O)c1ccc(F)cc1)NCCC1=CCCCC1 28.8%
Cc1cc(C)nc(CCNC(=O)c2cc(COc3c(C)cccc3C)on2)n1 17.2%
COc1cc(C2NC(=O)NC(C)=C2C(=O)OC2CCCCC2)cc(Br)c1O (stereo not drawn) 23.5%
O=C(NC1CCCN(Cc2ccc(Cl)cc2)C1)c1cccc(N2CCCC2=O)c1 (stereo not drawn) 9.36%
COc1ccc(S(=O)(=O)N2CC(=O)Nc3ccccc32)cc1F 13.2%
COCCCNC(=O)c1cc(S(=O)(=O)N2CCOCC2)ccc1SCc1cccc(OC)c1OC -5.41%
S=C(NCCc1ccccc1)NC1CCC(NC(=S)NCCc2ccccc2)CC1 (stereo not drawn) 18.7%
COc1ccc(/C=C2\N=C(c3ccc(C)cc3)OC2=O)cc1 -21.2%
COc1ccc(-c2nc3ccccc3o2)cc1OC -10.8%

From PubChem BioAssay AID504773 (Broad Institute, 2011)
